# Compounds with a hit are over-represented: about 11% of the library has one in this group of screens.
# BAZ2B block: BAZ2B (human) inhibition; hit rate 4.4% among 360,000; AlphaScreen BAZ2B-H3K14Ac peptide displacement; Potency, µM (top dose mostly 114 µM), for inactives: at the highest dose activity change, negative = inhibition, most hits filed as inhibitors; Q9UIF8; further: potency means the concentration at half of the fitted maximal effect; on the % scale 0 is the no-effect control and ±100 the full control effect; nearly all actives have a fitted effect of over 60% in size
# Target sequence (Q9UIF8 whole entry, looked up): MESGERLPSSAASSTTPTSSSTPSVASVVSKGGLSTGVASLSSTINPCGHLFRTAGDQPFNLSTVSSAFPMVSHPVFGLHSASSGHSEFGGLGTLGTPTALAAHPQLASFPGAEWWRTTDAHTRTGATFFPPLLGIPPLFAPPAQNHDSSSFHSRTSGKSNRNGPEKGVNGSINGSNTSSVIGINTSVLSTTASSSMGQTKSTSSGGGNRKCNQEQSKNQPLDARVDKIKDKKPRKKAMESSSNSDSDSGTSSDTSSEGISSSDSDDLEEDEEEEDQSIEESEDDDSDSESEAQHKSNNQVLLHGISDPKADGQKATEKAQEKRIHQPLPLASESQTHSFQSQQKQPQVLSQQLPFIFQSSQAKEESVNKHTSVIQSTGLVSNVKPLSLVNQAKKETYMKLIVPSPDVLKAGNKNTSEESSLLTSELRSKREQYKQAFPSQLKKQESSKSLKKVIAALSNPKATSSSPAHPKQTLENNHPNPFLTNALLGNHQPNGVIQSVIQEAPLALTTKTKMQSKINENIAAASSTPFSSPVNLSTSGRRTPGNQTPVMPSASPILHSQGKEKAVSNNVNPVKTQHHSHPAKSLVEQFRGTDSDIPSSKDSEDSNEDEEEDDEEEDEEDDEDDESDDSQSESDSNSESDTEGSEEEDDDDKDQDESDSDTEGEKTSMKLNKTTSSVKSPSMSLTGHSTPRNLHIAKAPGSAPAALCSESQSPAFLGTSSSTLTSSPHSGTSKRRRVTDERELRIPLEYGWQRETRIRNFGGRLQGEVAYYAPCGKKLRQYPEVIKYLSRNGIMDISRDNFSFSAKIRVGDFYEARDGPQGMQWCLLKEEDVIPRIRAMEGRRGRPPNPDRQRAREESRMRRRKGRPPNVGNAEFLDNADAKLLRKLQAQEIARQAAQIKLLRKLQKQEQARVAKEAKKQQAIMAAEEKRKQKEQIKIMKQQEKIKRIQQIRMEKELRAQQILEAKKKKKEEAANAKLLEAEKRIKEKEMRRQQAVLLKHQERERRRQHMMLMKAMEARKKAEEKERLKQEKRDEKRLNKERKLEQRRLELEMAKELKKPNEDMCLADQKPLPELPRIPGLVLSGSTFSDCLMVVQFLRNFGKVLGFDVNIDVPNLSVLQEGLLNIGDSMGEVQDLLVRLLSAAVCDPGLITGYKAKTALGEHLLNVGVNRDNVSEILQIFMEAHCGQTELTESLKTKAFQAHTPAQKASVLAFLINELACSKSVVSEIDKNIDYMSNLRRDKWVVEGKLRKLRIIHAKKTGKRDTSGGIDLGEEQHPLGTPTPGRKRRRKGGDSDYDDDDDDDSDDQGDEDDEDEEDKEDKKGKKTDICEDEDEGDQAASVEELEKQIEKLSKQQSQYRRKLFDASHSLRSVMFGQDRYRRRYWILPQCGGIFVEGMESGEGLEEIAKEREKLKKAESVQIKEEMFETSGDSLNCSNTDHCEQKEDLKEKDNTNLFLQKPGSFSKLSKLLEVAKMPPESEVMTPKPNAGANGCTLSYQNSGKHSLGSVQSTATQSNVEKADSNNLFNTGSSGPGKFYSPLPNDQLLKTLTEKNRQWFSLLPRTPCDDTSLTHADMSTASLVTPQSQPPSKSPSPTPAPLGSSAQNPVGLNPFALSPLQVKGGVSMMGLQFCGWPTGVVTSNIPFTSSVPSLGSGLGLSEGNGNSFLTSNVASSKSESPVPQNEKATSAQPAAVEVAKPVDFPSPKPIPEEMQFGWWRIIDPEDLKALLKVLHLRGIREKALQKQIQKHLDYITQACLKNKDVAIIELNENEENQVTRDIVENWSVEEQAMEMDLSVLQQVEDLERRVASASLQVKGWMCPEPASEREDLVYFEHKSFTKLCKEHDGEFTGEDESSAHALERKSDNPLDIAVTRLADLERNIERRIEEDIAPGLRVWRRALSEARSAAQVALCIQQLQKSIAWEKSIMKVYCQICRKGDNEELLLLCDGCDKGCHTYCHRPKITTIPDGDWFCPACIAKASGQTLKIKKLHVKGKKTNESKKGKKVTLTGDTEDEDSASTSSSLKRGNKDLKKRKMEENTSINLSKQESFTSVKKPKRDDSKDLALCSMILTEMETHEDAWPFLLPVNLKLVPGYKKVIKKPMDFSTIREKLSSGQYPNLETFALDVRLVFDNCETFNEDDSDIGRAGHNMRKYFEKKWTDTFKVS
#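 BAZ2B (50 nM) with biotin-H3(5-23)K14Ac peptide (50 nM) in PBS pH 7.4, 0.01% Tween-20, preformed 30 min, then compound 30 min at room temperature; top concentration 110uM. AlphaScreen streptavidin donor/nickel chelate acceptor beads (10 ug/mL final), 20 min dark, signal read.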
# HP1b binding inh: HP1-beta chromodomain-methylated histone interaction inhibition; P83916; Potency, µM (series often up to 114 µM), inactives show top-dose activity change, negative = inhibition, usual class: inhibitors; AlphaScreen HP1-beta / biotin-H3K9me3 peptide binding; hit rate 0.56% among 390,000; further: potency means the concentration at half of the fitted maximal effect; nearly all actives have a fitted effect of over 70% in size
#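 AlphaScreen: HP1-beta (50 nM) preformed 30 min with biotin-H3(1-18)K9me3 peptide (50 nM) in PBS pH 7.4, 0.01% Tween-20. Compound added for 30 min at RT, then streptavidin donor/nickel chelate acceptor beads (10 ug/mL) for 30 min.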
# PLK1 PBD inh: inhibitors of human PLK1 polo-box domain binding; Plk1 PBD binding of FITC phosphopeptide, fluorescence polarization; Potency, µM, inactives show max response, negative = inhibition, hits mostly inhibitors; hit rate 2.8% among 360,000; further: potency means the concentration at half of the fitted maximal effect; series mostly up to about 57 µM; on the % scale 0 is the no-effect control and ±100 the full control effect; nearly all actives have a fitted effect of over 65% in size
# JMJD2A Tudor: inhibitors of human JMJD2A Tudor domain; AID 504339; hit rate 4.4% among 390,000; Potency, µM (highest dose often 114 µM), inactives show top-dose activity change, negative = inhibition, most hits filed as inhibitors; AlphaScreen JMJD2A-Tudor / H3K4me3 peptide binding; further: potency means the concentration at half of the fitted maximal effect; on the % scale 0 is the no-effect control and ±100 the full control effect; nearly all actives have a fitted effect of over 50% in size
# VDR inhibitor: inhibitors of human vitamin D receptor. P11473. VDR-SRC2-3 peptide fluorescence polarization, 2 h. Potency, µM, inactives show max response, negative = inhibition, actives largely listed as inhibitors. hit rate 0.93% among 400,000. AID 504847; further: potency means the concentration at half of the fitted maximal effect; on the % scale 0 is the no-effect control and ±100 the full control effect
#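 FP read-out; VDR + SRC2-3 coactivator peptide; 23 nl compound by pintool; 2 h RT incubation; reagents held at 4 deg C, protected from light.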
# G9a block: blocks human histone lysine methyltransferase G9a; hit rate 8.8% among 350,000; Potency, µM (titrated, usually from 102 µM), without a hit: at the top dose activity, negative = inhibition, hits mostly inhibitors; G9a H3K9 monomethylation, AlphaScreen, 2 h; Q96KQ7; AID 504332; further: potency means the concentration at half of the fitted maximal effect; on the % scale 0 is the no-effect control and ±100 the full control effect; nearly all actives have a fitted effect of over 75% in size
#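 Readings reflect AlphaScreen signal from monomethyl-H3K9 antibody detection. HMT at 20 nM; substrate b-H3K9 500 nM; cofactor SAM 20 uM; 2 h RT reaction; compounds tested as titrations in qHTS with 15 min preincubation.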
# USP1 UbRho: validation of human USP1/UAF1 inhibitors; AID 540327; hit rate 50% among 50; Ub-Rhodamine cleavage, fluorescence kinetic read; shares compounds with VDR inhibitor; Potency, µM (doses to about 114 µM), for the others: at the top dose activity change, negative = inhibition, most hits filed as inhibitors
# VDR inh confirm: inhibits human vitamin D receptor, primary hit validation; VDR-coactivator inhibition assay, qHTS confirmation; AID 602199; shares compounds with VDR inhibitor; hit rate 89% among 840; Potency, µM, most hits filed as inhibitors; further: potency means the concentration at half of the fitted maximal effect
# VDR FP fluor: VDR (human) coactivator binding inhibition, fluorescein polarization; shares compounds with VDR inhibitor; VDR-coactivator binding, fluorescein fluorescence polarization; Potency, µM (top dose mostly 57.1 µM), without a hit: top-dose activity change, negative = inhibition, most hits filed as inhibitors; hit rate 48% among 840; AID 602200; further: potency means the concentration at half of the fitted maximal effect
# VDR bla: VDR (human) inhibition, cell-based beta-lactamase validation. VDR beta-lactamase reporter cells, FRET ratio; cells co-treated with VDR agonist LG190178. Potency, µM (highest dose often 46.1 µM), for inactives: top-dose activity change, negative = inhibition, most hits filed as inhibitors. shares compounds with VDR inhibitor. hit rate 23% among 840; further: potency means the concentration at half of the fitted maximal effect; on the % scale 0 is the no-effect control and ±100 the full control effect
# VDR viability: counter-screen for vitamin D receptor inhibitors: cytotoxicity; shares compounds with VDR inhibitor; cytotoxicity counter-screen, cell viability, qHTS; Potency, µM (doses to about 48.3 µM), without a hit: top-dose activity change, negative = cytotoxicity, most hits filed as cytotoxic; hit rate 18% among 840;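 further: potency means the concentration at half of the fitted maximal effect; plate controls were DMSO for no effect and high-concentration cycloheximide for full effect; nearly all actives have a fitted effect of over 75% in size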
# * hit, by the source's call; ? = inconclusive; . = no result shown; ! = not active in a repeat; [ ] = dose if it differs, or a comment. The call rests on the fitted dose curve; in most records, active means well fitted curve in the direction sought with a large enough effect; inconclusive means small, poorly fitted or top-dose-only effect, or another doubt; inactive means no such curve, though single readings can be large; an effect the other way counts as inactive or inconclusive.
SMILES,BAZ2B block,HP1b binding inh,PLK1 PBD inh,JMJD2A Tudor,VDR inhibitor,G9a block,VDR inh confirm,VDR FP fluor,VDR bla,VDR viability,others
O=[S@]1Oc2ccccc2-c2ccccc21,.,34.7%,2.12µM*,-9.0%,6.31µM*,.,4.74*,?,-9.6%,31.0%,
CC1(c2ccccc2)NC(=O)N(CC(=O)NNC(=O)c2cccc(Cl)c2)C1=O (stereo not drawn),0.6%,39.0%,2.8%,-13.1%,-7.1%,-3.6%[12.7 µM],.,.,.,.,
CC(=O)Nc1ccc(-c2csc(NC(=O)Cc3cccc(F)c3)n2)cc1,-1.9%,18.7%,-14.5%,-18.7%,15.1%,11.1%[59 µM],.,.,.,.,
COc1ccc(NC(=O)CSc2nnc(Cc3ccccc3)o2)c(OC)c1,2.8%,19.9%,-18.2%,-10.1%,-2.9%,-6.6%[59 µM],.,.,.,.,
Cc1nc2sccn2c(=O)c1CCN1CCC(=C(c2ccc(F)cc2)c2ccc(F)cc2)CC1,?,-1.3%,-5.9%,?,79.4µM*!,1.4%[59 µM],.,.,.,.,USP1 UbRho=?
Nc1ncnc2c(C3OC(CO)C(O)C3O)scc12 (stereo not drawn),.,18.3%,-5.2%,-12.5%,-2.6%,.,.,.,.,.,
O=C(Nc1cccc(S(=O)(=O)Nc2ccccc2F)c1)c1ccc2ccccc2n1,?,?,1.89µM*,25.1µM*,15.8µM*,2.82µM*,3.77*,?,-18.9%,-38.5%,
O=C1CCCC2=C1C1(O)C(=O)c3ccccc3C1(O)O2 (stereo not drawn),-6.9%,38.0%,-11.3%,-11.0%[11.4 µM],?,-44.2%[12.7 µM],2.51*,2.24µM*,9.1%,11.9%,
CC1=NOC(=O)/C1=C\c1ccc(-c2ccc(Br)cc2)o1,11.2µM*,-22.7%,0.597µM*,?,?,5.01µM*,3.16*,?,0.9%,-18.2%,
Cc1ccnc(NS(=O)(=O)c2ccc(C(C)(C)C)cc2)c1,-4.2%,.,.,.,.,8.6%,.,.,.,.,
Cc1ccc(SCCCCN2CCOCC2)cc1,-5.1%,25.6%,-13.1%,-19.2%,14.9%,-27.3%,.,.,.,.,
O=[N+]([O-])c1ccc(/C=C2\CCC(C3=CCCC3)=C2N2CCOCC2)cc1,-5.7%,-18.3%,-19.3%,?,?,?,?,?,?,-2.3%,
COc1cc2c(cc1OC)CN(c1nc(CN3CCCCC3)nc3sc4c(c13)CCCC4)CC2,?,0.1%,9.5%,-34.4%,-7.9%,?,.,.,.,.,
Cc1ccc(S(=O)(=O)N(C)CC(=O)NNC(=O)Cc2cccc(F)c2)cc1,-1.2%,38.9%,-2.7%,-6.0%,-11.0%,4.8%[59 µM],.,.,.,.,
O=C(/C=C/c1ccc(Br)cc1)c1ccc(NC2=NCCCS2)cc1,?,-15.2%,-10.9%,?,22.4µM*,?,15*,10µM*,?,18.4µM*,
O=C(NCc1cccnc1)/C(=C\c1ccc(-c2ccc(Cl)c(Cl)c2)o1)S(=O)(=O)c1ccccc1,?,-6.7%,-28.5%,-35.6%,39.8µM*,?,15*,?,11.6µM*,14.6µM*,
COc1ccccc1CNc1cc(-c2ccoc2)ncn1,.,.,.,.,15.8µM*,1.1%[0.501 µM],?,-5.0%,4.8%,9.7%,
O=C(CSc1ccccc1)Nc1nnc(COc2ccc(Cl)cc2)s1,50.1µM*,?,2.67µM*,56.2µM*,39.8µM*,1.41µM*,2.99*,?,18.1%,23.7%,
COc1cc2c(cc1OC)CN(S(=O)(=O)c1ccccc1F)CC2,22.6%,10.9%,-15.8%,-3.0%,-17.5%,-13.4%,.,.,.,.,
CCOc1cc(C(=O)Nc2ccc(-c3nc4ccccc4s3)cc2Cl)cc(OCC)c1OCC,?,57.1%,.,-7.7%,17.3%,2.2%[59 µM],.,.,.,.,
c1ccc(-c2nnc3sc(-c4csc5c4CCCC5)nn23)cc1,13.9%,?,10.6µM*,?,?,5.01µM*,14.1*,10µM*,?,?,
CCn1c(C(=O)NCCc2ccc(S(N)(=O)=O)cc2)cc2sc(Cl)cc21,-1.0%,23.7%,.,-15.6%,-8.6%,-8.1%[59 µM],.,.,.,.,
CCN(CC)C(=O)[C@H]1C[C@H](CC(=O)NCc2ccc(OC)c(OC)c2)C(=O)N2CCc3c([nH]c4ccc(Cl)cc34)[C@]12C,.,-2.9%,-1.8%,?,-5.6%,.,.,.,.,.,
CCC1CCCCN1S(=O)(=O)c1ccc(NC(=O)c2nc(S(C)(=O)=O)ncc2Cl)cc1 (stereo not drawn),-23.0%[57.1 µM],-18.3%[57 µM],11.9µM*,-29.2%,20µM*,39.8µM*,5.97*,3.16µM*,11.6µM*,9.2µM*,
O=C(CCN1CCOCC1)c1ccc(Br)cc1,-14.1%,-7.8%,11.9µM*,-10.5%,22.4µM*,.,23.8*,?,?,?,
O=C(/C=C/c1ccccc1)Nc1cccc(S(=O)(=O)Nc2ccccc2F)c1,44.7µM*,?,1.19µM*,44.7µM*,11.2µM*,1.58µM*,4.23*,?,17.8%,?,
COCc1cc(C)nc(SCC(=O)Nc2ccc3[nH]c(=O)[nH]c3c2)c1C#N,2.8%,8.2%,-11.2%,-2.1%,23.8%,23.8%,.,.,.,.,
COc1cccc(CNC(=O)COC(=O)c2ccc(N3CCCC3=O)cc2)c1,.,.,-8.9%,.,.,.,.,.,.,.,
COc1ccc2c(c1OC)C(Cc1ccccc1)N1CCc3cc4c(cc3C1=C2)OCO4 (stereo not drawn),.,.,.,.,31.6µM*,.,.,.,.,.,USP1 UbRho=41.8µM*
COc1cccc(Nc2ncc3ncc(=O)n(C)c3n2)c1,.,.,.,.,0.8%,14.6%[0.501 µM],.,.,.,.,

# High-throughput results: PubChem BioAssay, National Center for Advancing Translational Sciences (NCATS)
